PubChem BioAssay (EPA / NIEHS)
Records with an inconclusive call do not appear. Activity calls are given as the source filed them. Rule for the calls, unless noted: active = hit-call score of the fitted dose curve at least 0.9, where 1 is the maximum; inconclusive = response in the unintended direction; inactive = score below 0.9.

Columns and labels:
[1] = test system: Sodium/Iodide Symporter (NIS), SLC5A5 (gene 6528); assay: CPHEA_Stoker_NIS_Inhibition_RAIU: CPHEA's Radioactive Iodide Uptake (RAIU) Assay for Sodium/Iodide Symporter (NIS) Inhibition, Stoker and Laws Labs (AID 2283841)
Outline: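 Iodide uptake through human NIS is measured in an engineered HEK293T line. Cells take up 125I (329pM final) for 2 hours at room temperature alongside chemicals at 0.001–100uM. Retained radioactivity is counted, and the signal is expressed against DMSO controls.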

[2] = CEETOX_H295R_OHPREG_noMTC: CeeTox H295R High-throughput Steroidogenesis Assay for OH-Pregnenolone (OHPREG), maximum tolerated concentration (MTC) filtered results only (AID 2283912; active = hit-call score of the fitted dose curve at least 0.9, where 1 is the maximum; inactive = score below 0.9); conditions: actives raise or lower the signal
Outline: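 Medium 17alpha-hydroxypregnenolone quantified by reverse-phase HPLC-MS/MS after 48 h chemical exposure of forskolin-prestimulated (10 uM, 48 h) H295R, 0.1% DMSO final. Fitting bidirectional relative to DMSO; no maximum-tolerated-concentration filtering applied.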

[3] = CEETOX_H295R_OHPROG_noMTC: CeeTox H295R High-throughput Steroidogenesis Assay for OH-Progesterone (OHPROG), maximum tolerated concentration (MTC) filtered results only (AID 2283914; active = hit-call score of the fitted dose curve at least 0.9, where 1 is the maximum; inactive = score below 0.9); conditions: actives raise or lower the signal
Outline: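 After 48 h forskolin (10 uM) prestimulation, H295R adrenal cells received test chemical in 0.1% DMSO for 48 h. Medium 17alpha-hydroxyprogesterone was MTBE-extracted and measured by HPLC-MS/MS; gain or loss relative to DMSO, no MTT-based MTC filtering.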

[4] = CEETOX_H295R_ESTRADIOL_noMTC: CeeTox H295R High-throughput Steroidogenesis Assay for Estradiol, maximum tolerated concentration (MTC) filtered results only (AID 2283919; active = hit-call score of the fitted dose curve at least 0.9, where 1 is the maximum; inactive = score below 0.9); conditions: actives raise or lower the signal
Outline: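 Readout: dansyl-derivatized estradiol quantified by LC-MS/MS in medium from H295R cells dosed 48 h (0.1% DMSO) following 48 h forskolin (10 uM) prestimulation. Gain or loss of signal fitted against DMSO; no MTC filtering applied.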

[5] = CEETOX_H295R_PROG_noMTC: CeeTox H295R High-throughput Steroidogenesis Assay for Progesterone (PROG), maximum tolerated concentration (MTC) filtered results only (AID 2283920; active = hit-call score of the fitted dose curve at least 0.9, where 1 is the maximum; inactive = score below 0.9); conditions: actives raise or lower the signal
Outline: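 Progesterone secreted into medium was measured by HPLC-MS/MS after MTBE extraction, following 48 h chemical exposure (0.1% DMSO) of forskolin-prestimulated (10 uM, 48 h) H295R adrenal cells. Gain or loss fitted against DMSO; no MTC filtering.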

[6] = CEETOX_H295R_ESTRONE_noMTC: CeeTox H295R High-throughput Steroidogenesis Assay for Estrone, maximum tolerated concentration (MTC) filtered results only (AID 2283921; active = hit-call score of the fitted dose curve at least 0.9, where 1 is the maximum; inactive = score below 0.9); conditions: actives raise or lower the signal
Outline: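 Estrone in spent medium, quantified by tandem MS following dansyl chloride derivatization, after 48 h chemical exposure (0.1% DMSO) of forskolin-prestimulated (10 uM, 48 h) H295R cells; concentrations not MTC-filtered, bidirectional fit against DMSO.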

[7] = target: zebrafish Thyroid Hormone Receptor beta (TRb), thrb (gene 30607) (UniProt Q9PVE4); assay: ATG_zfTRb_XSP2: Attagene TRANS-FACTORIAL Multi-Species (XSP1) HepG2 Assay for zebrafish Thyroid Hormone Receptor beta (TRb) (AID 2283836)
zebrafish Thyroid Hormone Receptor beta (TRb), thrb (gene 30607), sequence (Q9PVE4 whole entry, looked up): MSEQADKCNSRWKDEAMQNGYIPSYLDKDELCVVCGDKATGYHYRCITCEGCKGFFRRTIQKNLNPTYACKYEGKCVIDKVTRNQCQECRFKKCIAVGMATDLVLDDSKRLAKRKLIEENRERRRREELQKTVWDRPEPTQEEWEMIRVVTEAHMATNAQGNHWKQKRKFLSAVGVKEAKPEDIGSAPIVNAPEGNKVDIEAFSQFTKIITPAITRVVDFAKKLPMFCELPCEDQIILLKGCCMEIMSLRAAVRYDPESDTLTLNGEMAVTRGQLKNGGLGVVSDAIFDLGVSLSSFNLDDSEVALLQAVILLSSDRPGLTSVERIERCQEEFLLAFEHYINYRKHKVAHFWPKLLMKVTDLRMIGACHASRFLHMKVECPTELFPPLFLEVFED
Outline: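 Multiplexed trans-activation in HepG2 cells, 24 h treatment, with reporter mRNA read by RT-PCR and capillary electrophoresis. Gain-of-signal against DMSO.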

[8] = ATG_XTT_Cytotoxicity_XSP2: Cytotoxicity Assessment in the Attagene TRANS-FACTORIAL Multi-Species (XSP2) HepG2 Assay (AID 2283837)
Outline: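 XTT-based cell number read-out in human HepG2 liver cells carrying transfected reporter units, measured 24 h after chemical dosing. Activity is signal loss versus DMSO baseline.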

[9] = target: human Thyroid hormone Receptor alpha (TRa), THRA (gene 7067) (UniProt P10827); assay: ATG_hTRa_XSP2: Attagene TRANS-FACTORIAL Multi-Species (XSP2) HepG2 Assay for human Thyroid hormone Receptor alpha (TRa) (AID 2283838)
human Thyroid hormone Receptor alpha (TRa), THRA (gene 7067), sequence (P10827 whole entry, looked up, the tested form may be a part): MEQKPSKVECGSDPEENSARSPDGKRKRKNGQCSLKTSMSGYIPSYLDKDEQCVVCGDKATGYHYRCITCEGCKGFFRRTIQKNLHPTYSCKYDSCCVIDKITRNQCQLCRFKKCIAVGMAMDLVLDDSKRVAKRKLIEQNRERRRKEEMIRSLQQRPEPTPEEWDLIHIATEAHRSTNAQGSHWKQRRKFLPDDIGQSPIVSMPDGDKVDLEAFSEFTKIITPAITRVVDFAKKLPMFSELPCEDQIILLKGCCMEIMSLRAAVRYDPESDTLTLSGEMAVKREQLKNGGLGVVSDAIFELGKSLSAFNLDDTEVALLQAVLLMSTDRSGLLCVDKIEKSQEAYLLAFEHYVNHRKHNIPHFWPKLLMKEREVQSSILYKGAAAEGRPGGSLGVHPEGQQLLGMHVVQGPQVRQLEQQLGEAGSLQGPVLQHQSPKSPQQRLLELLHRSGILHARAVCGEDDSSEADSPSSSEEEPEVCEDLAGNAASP
Outline: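 Gain-of-signal in reporter mRNA, relative to DMSO, after 24 h dosing of transfected HepG2; quantitation by RT-PCR fragment analysis on capillary electrophoresis.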

[10] = target: frog Thyroid hormone Receptor alpha (TRa), thra-a (gene 397942) (UniProt P15204); assay: ATG_frTRa_XSP2: Attagene TRANS-FACTORIAL Multi-Species (XSP2) HepG2 Assay for frog Thyroid hormone Receptor alpha (TRa) (AID 2283839)
frog Thyroid hormone Receptor alpha (TRa), thra-a (gene 397942), sequence (P15204 whole entry, looked up, the tested form may be a part): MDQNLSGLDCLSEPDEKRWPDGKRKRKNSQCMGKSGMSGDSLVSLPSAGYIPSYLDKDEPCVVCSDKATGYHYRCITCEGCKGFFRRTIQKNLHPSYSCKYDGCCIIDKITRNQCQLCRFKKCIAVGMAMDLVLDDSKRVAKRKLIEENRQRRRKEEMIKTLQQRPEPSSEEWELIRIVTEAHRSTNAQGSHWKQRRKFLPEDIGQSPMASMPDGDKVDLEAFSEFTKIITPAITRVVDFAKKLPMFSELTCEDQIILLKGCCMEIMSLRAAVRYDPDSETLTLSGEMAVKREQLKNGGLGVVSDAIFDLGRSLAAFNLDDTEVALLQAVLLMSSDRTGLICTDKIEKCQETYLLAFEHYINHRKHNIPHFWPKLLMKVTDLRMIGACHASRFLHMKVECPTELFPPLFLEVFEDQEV
Outline: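 HepG2 cells transiently transfected with multiplexed GAL4-UAS reporter units expressing chimeric frog TRα-Gal4; reporter mRNA read 24 h after dosing by RT-PCR, FAM-labelled primer extension, HpaI digest and capillary electrophoresis. Gain of signal fitted versus DMSO.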

[11] = target: human Thyroid hormone Receptor beta (TRb), THRB (gene 7068) (UniProt P10828); assay: ATG_hTRb_XSP2: Attagene TRANS-FACTORIAL Multi-Species (XSP2) HepG2 Assay for human Thyroid hormone Receptor beta (TRb) (AID 2283840);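 note: actives raise reporter mRNA so potency reflects agonist-like gain of signal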
human Thyroid hormone Receptor beta (TRb), THRB (gene 7068), sequence (P10828 whole entry, looked up, the tested form may be a part): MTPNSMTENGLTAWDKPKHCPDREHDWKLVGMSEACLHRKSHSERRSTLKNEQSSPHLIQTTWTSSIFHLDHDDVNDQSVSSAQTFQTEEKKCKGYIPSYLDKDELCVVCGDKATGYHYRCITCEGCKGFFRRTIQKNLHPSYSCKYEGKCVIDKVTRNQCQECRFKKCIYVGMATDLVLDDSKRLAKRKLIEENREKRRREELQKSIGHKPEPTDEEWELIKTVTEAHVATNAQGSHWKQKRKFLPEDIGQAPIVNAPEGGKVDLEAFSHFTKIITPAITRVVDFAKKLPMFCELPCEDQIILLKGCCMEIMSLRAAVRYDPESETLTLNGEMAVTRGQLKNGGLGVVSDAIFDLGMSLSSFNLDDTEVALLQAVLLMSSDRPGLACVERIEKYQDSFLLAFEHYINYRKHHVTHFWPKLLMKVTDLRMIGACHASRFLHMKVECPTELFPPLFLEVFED
Outline: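 HepG2 cells were transiently transfected with GAL4-UAS multiplexed reporter units expressing chimeric NR-Gal4 proteins, dosed 24 h; reporter mRNA was quantified by RT-PCR, fluorescent labeling, HpaI digestion and capillary electrophoresis, fitted for gain of signal versus DMSO.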

[12] = CPHEA_Stoker_NIS_Cytotoxicity: Cytotoxicity Assessment for CPHEA's Radioactive Iodide Uptake (RAIU) Assay for Sodium/Iodide Symporter (NIS) Inhibition, Stoker and Laws Labs (AID 2283897);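 for AC50: active means loss of ATP signal versus DMSO meaning cytotoxicity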
Outline: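 ATP luminescence (Cell Titer Glo) measured viability, with loss of signal normalized to DMSO controls. Cells: hNIS-HEK293T-EPA, seeded 40 hours prior. Dosing: 0.001–100uM, 2 hours, room temperature, uptake buffer pH 7.4.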

[13] = CEETOX_H295R_11DCORT_noMTC: CeeTox H295R High-throughput Steroidogenesis Assay for 11-Deoxycortisol (11DCORT), maximum tolerated concentration (MTC) filtered results only (AID 2283911; active = hit-call score of the fitted dose curve at least 0.9, where 1 is the maximum; inactive = score below 0.9); conditions: actives raise or lower the signal
Outline: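 HPLC-MS/MS read-out of 11-deoxycortisol after MTBE extraction of H295R medium. Cells: forskolin 10 uM pre-stimulation 48 h, chemical 48 h, 0.1% DMSO final. Bidirectional fit vs DMSO baseline; no MTC filtering.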

[14] = CEETOX_H295R_ANDR_noMTC: CeeTox H295R High-throughput Steroidogenesis Assay for Androstenedione (ANDR), maximum tolerated concentration (MTC) filtered results only (AID 2283915; active = hit-call score of the fitted dose curve at least 0.9, where 1 is the maximum; inactive = score below 0.9); conditions: actives raise or lower the signal
Outline: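 Androstenedione secreted into medium was measured by LC-MS/MS after MTBE extraction. Human adrenal H295R cells received 10 uM forskolin for 48 h before 48 h chemical exposure (0.1% DMSO). Gain or loss fitted against DMSO, including concentrations above the MTT-derived MTC.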

[15] = CEETOX_H295R_CORTISOL_noMTC: CeeTox H295R High-throughput Steroidogenesis Assay for Cortisol, maximum tolerated concentration (MTC) filtered results only (AID 2283916; active = hit-call score of the fitted dose curve at least 0.9, where 1 is the maximum; inactive = score below 0.9); conditions: actives raise or lower the signal
Outline: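 Cortisol secretion measured by LC-MS/MS after 48 h chemical treatment (final 0.1% DMSO) of forskolin-primed (10 uM, 48 h) H295R cells; gain or loss fitted relative to DMSO, without maximum-tolerated-concentration filtering.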

[16] = CEETOX_H295R_CORTIC_noMTC: CeeTox H295R High-throughput Steroidogenesis Assay for Corticosterone (CORTIC), maximum tolerated concentration (MTC) filtered results only (AID 2283917; active = hit-call score of the fitted dose curve at least 0.9, where 1 is the maximum; inactive = score below 0.9); conditions: actives raise or lower the signal
Outline: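 Human adrenal H295R cells were prestimulated 48 h with 10 uM forskolin, then exposed 48 h to chemical in 0.1% DMSO. Medium corticosterone was MTBE-extracted and quantified by HPLC-MS/MS; bidirectional fits versus DMSO, concentrations not MTC-filtered.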

[17] = CEETOX_H295R_DOC_noMTC: CeeTox H295R High-throughput Steroidogenesis Assay for DOC, maximum tolerated concentration (MTC) filtered results only (AID 2283918; active = hit-call score of the fitted dose curve at least 0.9, where 1 is the maximum; inactive = score below 0.9); conditions: actives raise or lower the signal
Outline: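 11-Deoxycorticosterone secreted by human adrenal H295R cells quantified by HPLC-MS/MS after 48 h chemical exposure (0.1% DMSO), following 48 h 10 uM forskolin prestimulation. Concentrations not filtered by MTT-derived MTC; bidirectional fitting.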

[18] = CEETOX_H295R_TESTO_noMTC: CeeTox H295R High-throughput Steroidogenesis Assay for Testosterone (TESTO), maximum tolerated concentration (MTC) filtered results only (AID 2283924; active = hit-call score of the fitted dose curve at least 0.9, where 1 is the maximum; inactive = score below 0.9); conditions: actives raise or lower the signal
Outline: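 Medium testosterone, measured by HPLC-MS/MS after liquid-liquid extraction, was fitted in both directions relative to DMSO without MTC filtering. Adrenal H295R cells received 48 h chemical exposure (0.1% DMSO final) after 48 h forskolin (10 uM) prestimulation; viability by MTT.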

PGR (gene 5241) = PGR (gene 5241) (UniProt P06401); assay: TOX21_PR_BLA_Followup_Antagonist_ratio: Tox21 HEK293 Progesterone Receptor (PR) Antagonism Beta-lactamase Follow-Up Assay, Ratio (AID 2283934);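 note: PR-UAS-bla HEK293T cells stimulated with 1 nM R5020 agonist for 16 hr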
PGR (gene 5241), sequence (P06401 whole entry, looked up): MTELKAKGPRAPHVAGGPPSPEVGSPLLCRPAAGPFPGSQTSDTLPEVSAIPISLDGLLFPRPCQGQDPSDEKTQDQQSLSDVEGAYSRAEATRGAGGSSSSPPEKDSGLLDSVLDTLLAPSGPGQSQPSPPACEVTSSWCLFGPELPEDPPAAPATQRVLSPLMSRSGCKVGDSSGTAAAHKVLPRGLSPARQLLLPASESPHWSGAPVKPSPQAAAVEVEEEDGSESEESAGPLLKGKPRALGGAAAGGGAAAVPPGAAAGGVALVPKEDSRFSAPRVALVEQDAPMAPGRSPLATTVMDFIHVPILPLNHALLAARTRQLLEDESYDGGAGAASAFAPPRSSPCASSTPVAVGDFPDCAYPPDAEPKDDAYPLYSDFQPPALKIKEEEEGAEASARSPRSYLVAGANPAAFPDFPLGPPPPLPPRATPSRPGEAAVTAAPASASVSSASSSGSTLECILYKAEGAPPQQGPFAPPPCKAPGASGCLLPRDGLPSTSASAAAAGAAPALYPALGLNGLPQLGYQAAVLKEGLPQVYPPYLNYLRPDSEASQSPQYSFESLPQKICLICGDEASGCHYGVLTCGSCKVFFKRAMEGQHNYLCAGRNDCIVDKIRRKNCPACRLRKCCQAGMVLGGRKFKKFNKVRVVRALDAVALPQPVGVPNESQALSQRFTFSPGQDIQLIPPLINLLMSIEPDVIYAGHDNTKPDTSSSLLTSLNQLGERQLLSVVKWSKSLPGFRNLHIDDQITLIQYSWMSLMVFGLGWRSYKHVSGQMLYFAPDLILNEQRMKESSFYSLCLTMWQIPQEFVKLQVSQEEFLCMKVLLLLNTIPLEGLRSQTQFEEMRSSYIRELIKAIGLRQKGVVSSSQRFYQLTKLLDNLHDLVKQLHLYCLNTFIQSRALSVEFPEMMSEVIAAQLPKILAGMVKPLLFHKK
Outline: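 Measured in PR-UAS-bla HEK293T cells co-treated with compound and 1 nM promegestone for 16 hr; beta-lactamase ratio read after 2 h FRET substrate loading, with parallel CellTiter-Glo cytotoxicity.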

[19] = TOX21_PR_BLA_Followup_Agonist_viability: Viability Assessment in the Tox21 HEK293 Progesterone Receptor (PR) Agonism Beta-lactamase Follow-Up Assay (AID 2283935);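 note: signal loss means lower viability so actives are cytotoxic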
Outline: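 Viability is read as CellTiter-Glo luminescence, where loss of signal indicates cytotoxicity. The cells are PR-UAS-bla HEK293T given compounds for 16 hr at 37C and 5% CO2, in the same wells used for the bla readout.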

O=S(=O)(OCCOC(F)(F)F)C(F)(F)F
outcome [1]: inactive

OCC(F)(F)C(F)(F)C(F)(F)C(F)(F)C(F)(F)C(F)F
outcome [1]: inactive

C=CC(=O)OCC(F)(F)C(F)(F)C(F)(F)C(F)(F)COC(=O)C=C
outcome [1]: inactive

COC(=O)C1CCC(C(=O)OC)CC1 (configuration not stated)
outcome [2]: inactive
outcome [3]: inactive
outcome [4]: inactive
outcome [5]: inactive
outcome [6]: inactive

c1ccc(B(c2ccccc2)c2ccccc2)cc1
outcome [7]: inactive
outcome [8]: inactive
outcome [9]: inactive
outcome [10]: inactive
outcome [11]: inactive

CCCCCCOC(=O)c1ccccc1O
outcome [1]: inactive
outcome [12]: inactive

Cc1ccc(S(=O)(=O)OCC(F)(F)C(F)(F)C(F)(F)C(F)(F)C(F)(F)C(F)F)cc1
outcome [1]: inactive

C=CC(=O)OCC(F)(F)C(F)(F)C(F)(F)C(F)(F)C(F)(F)C(F)(F)C(F)(F)F
outcome [1]: inactive

CCCCCCCOC(=O)c1ccccc1C(=O)OCCCCCCC
outcome [13]: inactive
outcome [2]: inactive
outcome [3]: inactive
outcome [14]: inactive
outcome [15]: inactive
outcome [16]: inactive
outcome [17]: inactive
outcome [5]: inactive
outcome [18]: inactive

O=C(O)C(F)(F)C(F)(F)C(F)(F)C(F)(F)C(F)(F)C(F)(F)C(F)(F)C(F)(F)C(F)(F)C(F)(F)C(F)(F)C(F)(F)C(F)(F)F
outcome [1]: inactive

FC(F)(F)C(F)(F)C(F)(F)N(C(F)(F)C(F)(F)C(F)(F)F)C(F)(F)C(F)(F)C(F)(F)F
outcome [1]: inactive

CC(C)OC(=O)c1ccccc1C(=O)OC(C)C
outcome [13]: inactive
outcome [2]: inactive
outcome [3]: inactive
outcome [15]: inactive
outcome [16]: inactive
outcome [17]: inactive
outcome [5]: inactive

O=S(=O)(O)C(F)(F)C(F)(F)C(F)(F)C(F)(F)C(F)(F)C(F)(F)C(F)(F)F
AC50 [1]: 2.31 µM (active)

O=C(OCCOCCOCCOC(=O)c1ccccc1)c1ccccc1
outcome [7]: inactive
outcome [9]: inactive
outcome [10]: inactive
outcome [11]: inactive
outcome [1]: inactive
outcome [12]: inactive

O=C(O)C(F)(F)C(F)(F)C(F)(F)C(F)(F)C(F)(F)C(F)(F)C(F)(F)C(F)(F)C(F)(F)C(F)F
AC50 [1]: 21.7 µM (active)

O=C(O)C(F)(F)C(F)(F)C(F)(F)C(F)(F)C(F)(F)C(F)(F)C(F)(F)C(F)(F)C(F)(F)C(F)(F)C(F)(F)C(F)(F)F
outcome [1]: inactive

O=C(O)C(F)(F)C(F)(F)C(F)(F)C(F)(F)C(F)(F)C(F)(F)C(F)(F)C(F)(F)Cl
AC50 [1]: 33.6 µM (active)

OCCCC(F)(F)C(F)(F)C(F)(F)C(F)(F)C(F)(F)C(F)(F)C(F)(F)F
outcome [1]: inactive

O=C(CC(=O)C(F)(F)C(F)(F)F)C(F)(F)F
AC50 [1]: 9.92 µM (active)

C=C(C)C(=O)OCC(F)(F)C(F)(F)C(F)(F)C(F)(F)C(F)(F)C(F)(F)C(F)(F)F
outcome [1]: inactive

OCC(F)(F)C(F)(F)C(F)(F)C(F)(F)C(F)(F)C(F)(F)F
outcome [1]: inactive

FC(F)(F)C(F)(F)C(F)(F)C(F)(F)C(F)(F)CCI
AC50 [1]: 13.3 µM (active)

CC(Cc1ccc(O)c(O)c1)C(C)Cc1ccc(O)c(O)c1 (configuration not stated)
AC50 [12]: 84 µM (active)

C#C[C@]1(O)CC[C@H]2[C@@H]3CCc4cc(OC)ccc4[C@H]3CC[C@@]21C
outcome [7]: inactive
outcome [8]: inactive
outcome [9]: inactive
outcome [10]: inactive
AC50 [11]: 0.0262 µM (active)
outcome (PGR (gene 5241)): inactive
outcome [19]: inactive

C(=C(c1ccccc1)c1ccccc1)c1ccccc1
outcome [7]: inactive
outcome [9]: inactive
outcome [10]: inactive
outcome [11]: inactive
outcome [1]: inactive
outcome [12]: inactive
AC50 (PGR (gene 5241)): 30.7 µM (active)
outcome [19]: inactive

FC(F)(F)C(F)(F)C(F)(F)C(F)(F)CCI
outcome [1]: inactive
